Test results published in PMC7862700, “An all-to-all approach to the identification of sequence-specific readers for epigenetic DNA modifications on cytosine”.

Key:
Assay in all cases: DAPPL (digital affinity profiling via proximity ligation, sequencing); 10 mM Tris-HCl pH 7.5, 50 mM NaCl, 1 mM DTT, 4% glycerol, room temperature, 30 min; GST-TFs on glutathione beads, 16-mer random dsDNA library, 0.1% formaldehyde crosslink after washing; high values mean tight binding
[1] = target: T1, FLI1 (Homo sapiens, UniProt Q01543 1-452); settings: protein: recombinant; tags: N-terminal GST; dsDNA, one strand shown
T1 sequence: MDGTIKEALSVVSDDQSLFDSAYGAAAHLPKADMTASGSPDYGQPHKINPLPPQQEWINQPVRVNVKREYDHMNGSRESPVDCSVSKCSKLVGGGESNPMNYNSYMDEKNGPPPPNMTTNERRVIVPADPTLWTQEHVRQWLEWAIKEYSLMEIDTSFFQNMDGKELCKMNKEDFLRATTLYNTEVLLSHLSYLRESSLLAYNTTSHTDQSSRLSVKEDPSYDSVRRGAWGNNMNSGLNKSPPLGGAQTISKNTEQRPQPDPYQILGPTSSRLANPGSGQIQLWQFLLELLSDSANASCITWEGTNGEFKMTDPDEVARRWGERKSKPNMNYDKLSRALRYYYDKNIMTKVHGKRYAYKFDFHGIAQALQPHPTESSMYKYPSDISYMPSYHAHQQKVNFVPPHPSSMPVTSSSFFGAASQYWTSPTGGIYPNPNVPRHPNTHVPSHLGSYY
How it was run: (§1)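 Human transcription factors fused to GST were expressed in yeast, captured on glutathione beads, given DNA barcodes and pooled with a GST-only negative control. Pools were incubated with 200 nmole of a 16-mer random double-stranded DNA library in Tris/NaCl/DTT/glycerol buffer at room temperature for 30 min. They were then washed, crosslinked with 0.1% formaldehyde, proximity-ligated (BsaI/T4 ligase, 1 h, 37 °C), PCR-amplified and sequenced on an Illumina NextSeq500. Binding signal is each 6-mer's read frequency for a factor divided by its frequency for the GST control.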

[2] = target: T2, ELK1 (Homo sapiens, UniProt P19419 1-428); settings: protein: recombinant; tags: N-terminal GST; dsDNA, one strand shown
T2 sequence: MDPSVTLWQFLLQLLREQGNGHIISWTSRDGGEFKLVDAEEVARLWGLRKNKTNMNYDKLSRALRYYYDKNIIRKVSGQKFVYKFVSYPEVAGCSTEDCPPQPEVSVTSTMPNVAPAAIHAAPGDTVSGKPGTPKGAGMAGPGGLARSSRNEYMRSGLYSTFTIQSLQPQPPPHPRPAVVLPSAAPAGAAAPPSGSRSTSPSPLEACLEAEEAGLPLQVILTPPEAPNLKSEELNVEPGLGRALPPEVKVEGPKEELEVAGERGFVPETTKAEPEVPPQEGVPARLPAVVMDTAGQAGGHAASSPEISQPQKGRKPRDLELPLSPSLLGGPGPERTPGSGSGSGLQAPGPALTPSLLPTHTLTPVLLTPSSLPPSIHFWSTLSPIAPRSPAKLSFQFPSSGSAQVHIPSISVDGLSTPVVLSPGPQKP
How it was run: as §1

[3] = target: T3, GABPA (Homo sapiens, UniProt Q06546 1-454); settings: protein: recombinant; tags: N-terminal GST; dsDNA, one strand shown
T3 sequence: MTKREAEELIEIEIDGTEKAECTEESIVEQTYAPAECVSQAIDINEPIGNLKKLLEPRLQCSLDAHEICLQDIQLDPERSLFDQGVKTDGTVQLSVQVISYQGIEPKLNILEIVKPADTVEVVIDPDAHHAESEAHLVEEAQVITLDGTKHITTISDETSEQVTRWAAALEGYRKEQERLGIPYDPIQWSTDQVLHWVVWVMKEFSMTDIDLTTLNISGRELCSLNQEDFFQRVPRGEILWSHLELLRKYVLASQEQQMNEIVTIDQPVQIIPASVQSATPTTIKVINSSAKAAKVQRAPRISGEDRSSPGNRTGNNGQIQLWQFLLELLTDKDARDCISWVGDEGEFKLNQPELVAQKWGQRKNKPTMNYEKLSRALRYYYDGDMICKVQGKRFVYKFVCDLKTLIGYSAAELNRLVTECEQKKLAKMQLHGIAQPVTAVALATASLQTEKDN
How it was run: as §1

[4] = target: T4, ERG (Homo sapiens, UniProt P11308 1-479); settings: protein: recombinant; tags: N-terminal GST; dsDNA, one strand shown
T4 sequence: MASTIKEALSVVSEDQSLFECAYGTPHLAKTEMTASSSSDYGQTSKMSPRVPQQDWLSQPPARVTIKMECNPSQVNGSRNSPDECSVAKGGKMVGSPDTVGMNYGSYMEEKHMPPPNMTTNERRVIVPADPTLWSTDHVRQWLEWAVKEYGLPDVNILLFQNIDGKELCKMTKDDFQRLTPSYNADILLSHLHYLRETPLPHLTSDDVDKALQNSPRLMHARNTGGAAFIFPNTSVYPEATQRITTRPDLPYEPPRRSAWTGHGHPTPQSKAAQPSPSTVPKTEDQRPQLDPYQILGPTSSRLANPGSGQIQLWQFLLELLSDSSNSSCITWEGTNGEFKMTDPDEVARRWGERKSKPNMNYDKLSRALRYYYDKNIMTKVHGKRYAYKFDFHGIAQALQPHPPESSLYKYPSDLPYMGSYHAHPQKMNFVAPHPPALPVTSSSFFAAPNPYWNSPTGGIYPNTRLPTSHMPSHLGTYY
How it was run: as §1

[5] = target: ELF1 (Homo sapiens, UniProt P32519 1-619); settings: protein: recombinant; tags: N-terminal GST; dsDNA, one strand shown
How it was run: as §1

[6] = target: T5, EHF (Homo sapiens, UniProt Q9NZC4 1-300); settings: protein: recombinant; tags: N-terminal GST; dsDNA, one strand shown
T5 sequence: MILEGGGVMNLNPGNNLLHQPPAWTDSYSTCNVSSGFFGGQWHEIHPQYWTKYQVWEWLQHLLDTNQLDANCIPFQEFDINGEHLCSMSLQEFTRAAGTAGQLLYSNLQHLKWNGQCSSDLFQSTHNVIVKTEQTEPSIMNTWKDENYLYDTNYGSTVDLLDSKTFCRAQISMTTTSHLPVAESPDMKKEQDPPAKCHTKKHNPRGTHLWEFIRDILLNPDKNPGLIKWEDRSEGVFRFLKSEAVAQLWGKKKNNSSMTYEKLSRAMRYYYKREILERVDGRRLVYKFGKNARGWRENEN
How it was run: as §1

[7] = target: SPI1 (Homo sapiens, UniProt P17947 1-270); settings: protein: recombinant; tags: N-terminal GST; dsDNA, one strand shown
How it was run: as §1

[8] = target: SPIB (Homo sapiens, UniProt Q01892 1-262); settings: protein: recombinant; tags: N-terminal GST; dsDNA, one strand shown
How it was run: as §1

[9] = target: T6, ELK3 (Homo sapiens, UniProt P41970 1-407); settings: protein: recombinant; tags: N-terminal GST; dsDNA, one strand shown
T6 sequence: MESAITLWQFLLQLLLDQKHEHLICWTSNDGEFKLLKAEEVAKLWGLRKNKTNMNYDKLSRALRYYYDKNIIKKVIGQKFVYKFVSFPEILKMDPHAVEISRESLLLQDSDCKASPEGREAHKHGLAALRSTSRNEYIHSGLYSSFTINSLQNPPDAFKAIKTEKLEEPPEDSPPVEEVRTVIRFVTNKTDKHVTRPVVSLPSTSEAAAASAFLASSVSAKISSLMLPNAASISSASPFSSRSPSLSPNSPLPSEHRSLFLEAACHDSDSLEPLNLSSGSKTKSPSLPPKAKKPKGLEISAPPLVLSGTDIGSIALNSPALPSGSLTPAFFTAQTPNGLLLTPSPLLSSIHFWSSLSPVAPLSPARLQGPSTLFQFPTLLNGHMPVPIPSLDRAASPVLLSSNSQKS
How it was run: as §1

[10] = target: T7, FEV (Homo sapiens, UniProt Q99581 1-238); settings: protein: recombinant; tags: N-terminal GST; dsDNA, one strand shown
T7 sequence: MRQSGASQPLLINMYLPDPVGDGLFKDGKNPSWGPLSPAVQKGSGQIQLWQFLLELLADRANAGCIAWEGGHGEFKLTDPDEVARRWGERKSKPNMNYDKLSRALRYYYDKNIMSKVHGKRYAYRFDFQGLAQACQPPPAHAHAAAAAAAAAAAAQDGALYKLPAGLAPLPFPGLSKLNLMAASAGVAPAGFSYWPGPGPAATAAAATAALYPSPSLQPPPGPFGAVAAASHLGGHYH
How it was run: as §1

[11] = target: ETV5 (Homo sapiens, UniProt P41161 1-510); settings: protein: recombinant; tags: N-terminal GST; dsDNA, one strand shown
How it was run: as §1

[12] = target: HSF1 (Homo sapiens, UniProt Q00613 1-529); settings: protein: recombinant; tags: N-terminal GST; chain copies: 3; dsDNA, one strand shown
How it was run: as §1

[13] = target: T8, SPIC (Homo sapiens, UniProt Q8N5J4 1-248); settings: protein: recombinant; tags: N-terminal GST; dsDNA, one strand shown
T8 sequence: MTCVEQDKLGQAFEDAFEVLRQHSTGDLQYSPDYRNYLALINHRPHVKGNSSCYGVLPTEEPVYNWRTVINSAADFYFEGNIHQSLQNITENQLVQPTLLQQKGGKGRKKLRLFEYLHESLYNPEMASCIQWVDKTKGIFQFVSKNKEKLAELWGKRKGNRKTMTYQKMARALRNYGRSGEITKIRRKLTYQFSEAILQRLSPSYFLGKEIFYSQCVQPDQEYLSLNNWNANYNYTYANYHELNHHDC
How it was run: as §1

[14] = target: ELF4 (Homo sapiens, UniProt Q99607 1-663); settings: protein: recombinant; tags: N-terminal GST; dsDNA, one strand shown
How it was run: as §1

[15] = target: T9, ELK4 (Homo sapiens, UniProt P28324-2 1-405); settings: protein: recombinant; tags: N-terminal GST; dsDNA, one strand shown
T9 sequence: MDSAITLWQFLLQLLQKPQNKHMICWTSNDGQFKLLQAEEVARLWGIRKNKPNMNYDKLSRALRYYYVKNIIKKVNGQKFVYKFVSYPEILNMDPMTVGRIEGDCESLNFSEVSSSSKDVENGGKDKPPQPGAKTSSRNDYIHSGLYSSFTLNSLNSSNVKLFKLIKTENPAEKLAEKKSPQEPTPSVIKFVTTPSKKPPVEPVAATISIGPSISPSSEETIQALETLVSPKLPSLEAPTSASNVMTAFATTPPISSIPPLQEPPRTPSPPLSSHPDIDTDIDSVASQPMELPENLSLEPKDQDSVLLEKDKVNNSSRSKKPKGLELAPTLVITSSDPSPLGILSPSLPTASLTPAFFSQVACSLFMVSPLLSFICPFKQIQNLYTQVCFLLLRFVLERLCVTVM
How it was run: as §1

[16] = target: T10, ETV2 (Homo sapiens, UniProt O00321 1-342); settings: protein: recombinant; tags: N-terminal GST; dsDNA, one strand shown
T10 sequence: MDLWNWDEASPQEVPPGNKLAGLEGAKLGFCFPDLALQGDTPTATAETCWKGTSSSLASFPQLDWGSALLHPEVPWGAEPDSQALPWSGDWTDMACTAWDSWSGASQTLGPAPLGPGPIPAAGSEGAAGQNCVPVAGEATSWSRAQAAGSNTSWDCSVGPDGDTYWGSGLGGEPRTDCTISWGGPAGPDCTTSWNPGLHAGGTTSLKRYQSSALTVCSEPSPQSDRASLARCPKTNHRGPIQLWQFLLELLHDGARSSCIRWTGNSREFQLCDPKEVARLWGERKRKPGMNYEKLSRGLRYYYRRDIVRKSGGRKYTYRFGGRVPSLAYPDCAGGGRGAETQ
How it was run: as §1

[17] = target: T11, ELF3 (Homo sapiens, UniProt P78545 1-371); settings: protein: recombinant; tags: N-terminal GST; dsDNA, one strand shown
T11 sequence: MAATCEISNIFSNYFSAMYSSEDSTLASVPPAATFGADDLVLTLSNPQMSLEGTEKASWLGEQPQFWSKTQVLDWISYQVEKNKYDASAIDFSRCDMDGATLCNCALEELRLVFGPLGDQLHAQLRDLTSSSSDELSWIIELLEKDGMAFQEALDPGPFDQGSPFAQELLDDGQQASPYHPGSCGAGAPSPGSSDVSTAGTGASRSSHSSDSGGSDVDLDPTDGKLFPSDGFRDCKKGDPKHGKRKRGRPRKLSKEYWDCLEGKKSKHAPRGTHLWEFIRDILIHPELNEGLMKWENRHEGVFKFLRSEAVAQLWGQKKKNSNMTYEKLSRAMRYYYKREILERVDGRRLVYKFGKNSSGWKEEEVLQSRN
How it was run: as §1

[18] = target: CRX (Homo sapiens, UniProt O43186 1-299); settings: protein: recombinant; tags: N-terminal GST; dsDNA, one strand shown
How it was run: as §1

[19] = target: ETV1 (Homo sapiens, UniProt P50549 1-477); settings: protein: recombinant; tags: N-terminal GST; dsDNA, one strand shown
How it was run: as §1

SPIB, sequence (Q01892 whole entry): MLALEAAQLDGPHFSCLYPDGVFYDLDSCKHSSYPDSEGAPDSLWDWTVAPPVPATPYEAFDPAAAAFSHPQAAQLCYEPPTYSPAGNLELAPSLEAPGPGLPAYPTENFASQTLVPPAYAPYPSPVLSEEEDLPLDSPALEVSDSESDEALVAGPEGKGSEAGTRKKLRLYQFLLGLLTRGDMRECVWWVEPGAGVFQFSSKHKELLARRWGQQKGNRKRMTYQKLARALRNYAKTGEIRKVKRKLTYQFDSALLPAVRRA
ETV5, sequence (P41161 whole entry): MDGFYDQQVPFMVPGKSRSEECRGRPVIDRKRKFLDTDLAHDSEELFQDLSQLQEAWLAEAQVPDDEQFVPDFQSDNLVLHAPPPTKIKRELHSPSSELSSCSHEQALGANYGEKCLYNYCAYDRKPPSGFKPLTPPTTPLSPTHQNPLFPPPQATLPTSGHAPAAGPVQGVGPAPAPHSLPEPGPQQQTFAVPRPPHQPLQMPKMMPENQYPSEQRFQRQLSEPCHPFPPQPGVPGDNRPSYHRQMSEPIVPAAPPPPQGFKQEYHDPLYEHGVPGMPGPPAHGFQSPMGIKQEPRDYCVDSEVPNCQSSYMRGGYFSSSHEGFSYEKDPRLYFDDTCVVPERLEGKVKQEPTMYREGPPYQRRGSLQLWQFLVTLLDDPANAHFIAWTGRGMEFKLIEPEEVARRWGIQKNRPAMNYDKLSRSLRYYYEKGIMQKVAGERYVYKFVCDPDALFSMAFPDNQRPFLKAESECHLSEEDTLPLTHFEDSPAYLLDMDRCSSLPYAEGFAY
ELF4, sequence (Q99607 whole entry): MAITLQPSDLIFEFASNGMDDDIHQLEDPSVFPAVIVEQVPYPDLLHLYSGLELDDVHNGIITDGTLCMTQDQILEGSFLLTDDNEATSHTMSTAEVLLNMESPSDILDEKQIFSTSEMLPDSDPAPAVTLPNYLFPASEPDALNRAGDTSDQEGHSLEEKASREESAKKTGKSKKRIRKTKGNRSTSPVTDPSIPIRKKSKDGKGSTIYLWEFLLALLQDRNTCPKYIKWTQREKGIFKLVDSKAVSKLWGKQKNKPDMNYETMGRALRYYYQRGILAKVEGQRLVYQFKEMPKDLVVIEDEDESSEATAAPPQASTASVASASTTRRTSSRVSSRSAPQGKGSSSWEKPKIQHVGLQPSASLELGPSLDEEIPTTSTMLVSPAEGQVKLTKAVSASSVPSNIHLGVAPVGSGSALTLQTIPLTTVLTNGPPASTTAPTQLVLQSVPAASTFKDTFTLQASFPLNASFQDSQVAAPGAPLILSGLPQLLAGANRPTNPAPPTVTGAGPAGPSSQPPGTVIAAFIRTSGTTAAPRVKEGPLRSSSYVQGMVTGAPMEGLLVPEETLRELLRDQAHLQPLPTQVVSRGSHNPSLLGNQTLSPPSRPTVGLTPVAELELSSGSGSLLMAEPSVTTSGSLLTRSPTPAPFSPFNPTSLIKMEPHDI
HSF1, sequence (Q00613 whole entry): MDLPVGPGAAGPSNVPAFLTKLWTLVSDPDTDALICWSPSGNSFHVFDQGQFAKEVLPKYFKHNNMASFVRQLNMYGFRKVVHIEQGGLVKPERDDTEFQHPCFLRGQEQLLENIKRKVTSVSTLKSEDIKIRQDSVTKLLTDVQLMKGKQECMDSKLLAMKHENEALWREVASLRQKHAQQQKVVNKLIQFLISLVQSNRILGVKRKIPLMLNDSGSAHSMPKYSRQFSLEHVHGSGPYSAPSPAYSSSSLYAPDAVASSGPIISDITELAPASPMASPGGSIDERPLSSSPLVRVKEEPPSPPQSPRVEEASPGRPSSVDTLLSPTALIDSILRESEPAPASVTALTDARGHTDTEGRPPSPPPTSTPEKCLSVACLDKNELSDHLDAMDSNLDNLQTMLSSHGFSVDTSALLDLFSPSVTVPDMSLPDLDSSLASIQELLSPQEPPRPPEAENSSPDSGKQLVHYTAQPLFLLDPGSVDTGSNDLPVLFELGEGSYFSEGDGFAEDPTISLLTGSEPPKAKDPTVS
ETV1, sequence (P50549 whole entry): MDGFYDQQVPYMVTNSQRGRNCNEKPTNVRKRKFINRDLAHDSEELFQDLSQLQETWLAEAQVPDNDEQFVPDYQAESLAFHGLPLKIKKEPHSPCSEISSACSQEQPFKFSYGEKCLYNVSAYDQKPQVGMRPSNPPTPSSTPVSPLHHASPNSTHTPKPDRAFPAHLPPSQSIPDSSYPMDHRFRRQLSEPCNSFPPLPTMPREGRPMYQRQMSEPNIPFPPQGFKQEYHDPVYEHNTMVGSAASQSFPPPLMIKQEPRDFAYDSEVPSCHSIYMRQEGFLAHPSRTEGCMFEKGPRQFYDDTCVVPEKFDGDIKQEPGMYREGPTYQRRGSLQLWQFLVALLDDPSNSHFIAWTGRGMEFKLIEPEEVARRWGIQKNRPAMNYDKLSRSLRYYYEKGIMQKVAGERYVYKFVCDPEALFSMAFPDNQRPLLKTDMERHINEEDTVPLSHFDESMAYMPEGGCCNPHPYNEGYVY
ELF1, sequence (P32519 whole entry): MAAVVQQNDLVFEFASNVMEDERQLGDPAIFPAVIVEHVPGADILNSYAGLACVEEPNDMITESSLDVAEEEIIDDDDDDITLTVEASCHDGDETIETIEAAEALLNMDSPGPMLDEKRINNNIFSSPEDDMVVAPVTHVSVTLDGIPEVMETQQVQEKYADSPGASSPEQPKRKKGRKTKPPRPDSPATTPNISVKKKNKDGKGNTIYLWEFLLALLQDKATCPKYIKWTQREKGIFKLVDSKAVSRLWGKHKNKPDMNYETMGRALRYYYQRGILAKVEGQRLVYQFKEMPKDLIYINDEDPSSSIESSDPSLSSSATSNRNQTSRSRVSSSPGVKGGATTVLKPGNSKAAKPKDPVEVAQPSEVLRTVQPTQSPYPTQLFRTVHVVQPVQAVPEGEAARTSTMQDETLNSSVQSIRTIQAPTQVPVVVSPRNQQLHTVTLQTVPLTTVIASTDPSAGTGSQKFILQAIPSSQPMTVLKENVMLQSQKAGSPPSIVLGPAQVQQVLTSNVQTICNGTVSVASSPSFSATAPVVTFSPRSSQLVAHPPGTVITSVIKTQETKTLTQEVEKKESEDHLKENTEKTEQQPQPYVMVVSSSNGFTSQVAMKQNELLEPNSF
CRX, sequence (O43186 whole entry): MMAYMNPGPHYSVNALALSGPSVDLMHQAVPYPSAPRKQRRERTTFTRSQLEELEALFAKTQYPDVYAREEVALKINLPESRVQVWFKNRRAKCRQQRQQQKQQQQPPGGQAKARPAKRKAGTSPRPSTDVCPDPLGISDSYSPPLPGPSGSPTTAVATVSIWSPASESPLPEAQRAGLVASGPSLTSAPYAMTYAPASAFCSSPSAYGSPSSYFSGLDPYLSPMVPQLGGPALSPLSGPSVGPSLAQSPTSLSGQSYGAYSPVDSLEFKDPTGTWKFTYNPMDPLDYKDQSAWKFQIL

TCACGC
binding signal [1]: 1.35 fold enrichment (6-mer frequency, TF over GST control) | binding signal [2]: 1.18 fold enrichment (6-mer frequency, TF over GST control) | binding signal [3]: 1.22 fold enrichment (6-mer frequency, TF over GST control) | binding signal [4]: 1.18 fold enrichment (6-mer frequency, TF over GST control) | binding signal [5]: 1.2 fold enrichment (6-mer frequency, TF over GST control) | binding signal [6]: 1.24 fold enrichment (6-mer frequency, TF over GST control) | binding signal [7]: 1.17 fold enrichment (6-mer frequency, TF over GST control) | binding signal [8]: 1.17 fold enrichment (6-mer frequency, TF over GST control) | binding signal [9]: 1.28 fold enrichment (6-mer frequency, TF over GST control) | binding signal [10]: 1.18 fold enrichment (6-mer frequency, TF over GST control) | binding signal [11]: 1.15 fold enrichment (6-mer frequency, TF over GST control) | binding signal [12]: 1.08 fold enrichment (6-mer frequency, TF over GST control) | binding signal [13]: 1.25 fold enrichment (6-mer frequency, TF over GST control) | binding signal [14]: 1.16 fold enrichment (6-mer frequency, TF over GST control) | binding signal [15]: 1.34 fold enrichment (6-mer frequency, TF over GST control) | binding signal [16]: 1.26 fold enrichment (6-mer frequency, TF over GST control) | binding signal [17]: 1.35 fold enrichment (6-mer frequency, TF over GST control) | binding signal [18]: 1.02 fold enrichment (6-mer frequency, TF over GST control) | binding signal [19]: 1.13 fold enrichment (6-mer frequency, TF over GST control)
